Source: PubChem
A selection: hits, their analogues and other compounds. The true share with any hit is near 12%.
HP1b binding inh – blocks HP1-beta chromodomain binding to methylated histone tails; P83916; AlphaScreen HP1-beta / biotin-H3K9me3 peptide binding; Potency, µM (top dose mostly 114 µM), for inactives: at the highest dose activity change, negative = inhibition, most hits filed as inhibitors; actives 0.56% (n = 390,000); AID 540317; also: nearly all actives have a fitted effect of over 70% in size
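Compound inhibition of the preformed complex between 50 nM HP1-beta and 50 nM biotinylated H3K9me3 peptide was read by AlphaScreen. Buffer was PBS pH 7.4 with 0.01% Tween-20. Incubations ran 30 min at room temperature, with 10 ug/mL donor/acceptor beads.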
JMJD2A Tudor – blocks the human JMJD2A Tudor domain. O75164. AlphaScreen JMJD2A-Tudor / H3K4me3 peptide binding. Potency, µM (highest dose often 114 µM), for the others: at the highest dose activity change, negative = inhibition, usual class: inhibitors. actives 4.4% (n = 390,000); also: % is scaled to controls: 0 for no effect and ±100 for the full control effect; nearly all actives have a fitted effect of over 50% in size
G9a block – blocks human histone lysine methyltransferase G9a; G9a H3K9 monomethylation, AlphaScreen, 2 h; Q96KQ7; actives 8.8% (n = 350,000); Potency, µM (highest dose often 102 µM), without a hit: at the top dose activity, negative = inhibition, usual class: inhibitors; also: % is scaled to controls: 0 for no effect and ±100 for the full control effect; nearly all actives have a fitted effect of over 75% in size
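Step 1: enzyme (final 20 nM) with compound, 15 min RT. Step 2: substrate peptide 500 nM and SAM 20 uM, 2 h RT. Step 3: anti-H3K9me1 antibody and AlphaScreen beads, 10 min, then plate read.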
L3MBTL1 block – inhibitors of human L3MBTL1. Q9Y468. AlphaScreen L3MBTL1–H3K9me1 peptide binding. Potency, µM (titrated, usually from 57.1 µM), without a hit: at the top dose activity, negative = inhibition, most hits filed as inhibitors. actives 0.66% (n = 230,000); also: % is scaled to controls: 0 for no effect and ±100 for the full control effect; nearly all actives have a fitted effect of over 60% in size
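L3MBTL1 50 nM + b-AHA-H3(1-15)K9me1 75 nM, 30 min RT; compound added, 30 min RT; streptavidin donor/Ni-chelate acceptor beads 10 ug/mL each final, 30 min RT dark; AlphaScreen read.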
Sfp inh – blocks B. subtilis Sfp PPTase activity | actives 3.5% (n = 310,000) | Q9F4F7 | AID 1490 | Biochemical Sfp PPTase activity, qHTS | Potency, µM, inactives show largest response in the series, negative = inhibition, actives largely listed as inhibitors;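 also: the enzyme is Sfp with the accession as filed and its product quenches rhodamine fluorescence; 0% = enzyme reaction without inhibitor and -100% = no enzyme wells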
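Step 1, compound plus 15 nM Sfp-PPTase, 15 min, room temperature. Step 2, add rhodamine-CoA (5 uM) and BHQ-2-YbbR (12.5 uM). Step 3, read 525/598 nm fluorescence at 0 and 30 min.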
BAZ2B inh – inhibitors of human BAZ2B bromodomain. Q9UIF8. Potency, µM (titrated, usually from 114 µM), without a hit: top-dose activity change, negative = inhibition, hits mostly inhibitors. actives 4.4% (n = 360,000). AlphaScreen BAZ2B-H3K14Ac peptide displacement. AID 504333; also: % is scaled to controls: 0 for no effect and ±100 for the full control effect; nearly all actives have a fitted effect of over 60% in size
Target sequence (Q9UIF8 whole entry, looked up): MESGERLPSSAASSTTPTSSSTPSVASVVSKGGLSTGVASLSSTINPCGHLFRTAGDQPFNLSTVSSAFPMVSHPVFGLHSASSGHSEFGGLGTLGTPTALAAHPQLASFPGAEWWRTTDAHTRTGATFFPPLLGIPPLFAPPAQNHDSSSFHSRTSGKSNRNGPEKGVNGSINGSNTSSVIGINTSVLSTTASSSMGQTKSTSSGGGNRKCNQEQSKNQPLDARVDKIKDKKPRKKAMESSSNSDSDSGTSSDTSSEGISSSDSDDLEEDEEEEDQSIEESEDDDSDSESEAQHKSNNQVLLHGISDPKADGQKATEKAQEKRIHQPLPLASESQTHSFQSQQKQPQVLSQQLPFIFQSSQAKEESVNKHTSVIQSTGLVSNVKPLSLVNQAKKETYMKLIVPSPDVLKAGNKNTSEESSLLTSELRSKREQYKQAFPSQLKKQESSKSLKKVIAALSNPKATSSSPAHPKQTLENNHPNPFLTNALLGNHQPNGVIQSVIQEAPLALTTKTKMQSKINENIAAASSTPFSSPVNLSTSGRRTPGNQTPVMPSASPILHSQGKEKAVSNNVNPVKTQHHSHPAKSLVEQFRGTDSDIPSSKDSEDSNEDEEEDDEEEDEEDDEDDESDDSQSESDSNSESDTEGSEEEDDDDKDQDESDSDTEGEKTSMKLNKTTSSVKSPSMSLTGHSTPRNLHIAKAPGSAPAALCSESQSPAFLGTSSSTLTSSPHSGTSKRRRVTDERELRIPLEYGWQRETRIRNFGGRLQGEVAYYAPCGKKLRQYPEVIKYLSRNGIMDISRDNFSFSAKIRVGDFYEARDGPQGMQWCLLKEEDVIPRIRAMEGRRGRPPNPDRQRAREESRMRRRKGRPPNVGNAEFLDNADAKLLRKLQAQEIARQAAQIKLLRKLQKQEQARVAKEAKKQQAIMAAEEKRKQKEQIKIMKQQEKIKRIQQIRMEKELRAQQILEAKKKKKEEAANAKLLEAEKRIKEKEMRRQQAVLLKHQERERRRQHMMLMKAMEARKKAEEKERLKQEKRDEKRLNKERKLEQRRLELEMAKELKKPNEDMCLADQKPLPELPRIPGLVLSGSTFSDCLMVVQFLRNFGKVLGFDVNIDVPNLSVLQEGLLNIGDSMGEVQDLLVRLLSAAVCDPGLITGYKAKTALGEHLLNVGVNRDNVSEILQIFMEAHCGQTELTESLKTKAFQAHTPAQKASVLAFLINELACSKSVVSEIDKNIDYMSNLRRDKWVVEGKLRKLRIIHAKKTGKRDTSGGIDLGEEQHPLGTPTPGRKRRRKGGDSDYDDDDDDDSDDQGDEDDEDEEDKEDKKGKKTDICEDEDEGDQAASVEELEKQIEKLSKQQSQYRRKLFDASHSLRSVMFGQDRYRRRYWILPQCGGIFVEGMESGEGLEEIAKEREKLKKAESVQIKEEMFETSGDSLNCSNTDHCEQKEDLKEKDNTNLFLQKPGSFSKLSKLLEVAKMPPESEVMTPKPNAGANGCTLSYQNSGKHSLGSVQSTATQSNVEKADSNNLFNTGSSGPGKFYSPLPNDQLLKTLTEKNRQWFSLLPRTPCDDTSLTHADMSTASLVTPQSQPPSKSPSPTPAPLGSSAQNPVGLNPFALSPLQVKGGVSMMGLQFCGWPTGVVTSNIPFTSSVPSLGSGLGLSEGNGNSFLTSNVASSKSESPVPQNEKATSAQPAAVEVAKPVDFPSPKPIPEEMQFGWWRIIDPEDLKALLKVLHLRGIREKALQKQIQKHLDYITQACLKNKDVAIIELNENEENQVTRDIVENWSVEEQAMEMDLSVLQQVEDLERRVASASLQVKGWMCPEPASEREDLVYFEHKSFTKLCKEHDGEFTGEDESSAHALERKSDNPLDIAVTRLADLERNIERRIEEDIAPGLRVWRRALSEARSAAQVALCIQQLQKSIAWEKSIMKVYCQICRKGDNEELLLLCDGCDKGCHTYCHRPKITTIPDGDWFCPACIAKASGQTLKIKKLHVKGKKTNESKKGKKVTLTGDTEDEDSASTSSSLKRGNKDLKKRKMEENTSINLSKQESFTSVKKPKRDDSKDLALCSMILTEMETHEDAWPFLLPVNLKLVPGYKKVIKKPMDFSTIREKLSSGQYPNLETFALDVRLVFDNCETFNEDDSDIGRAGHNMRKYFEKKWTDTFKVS
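BAZ2B (50 nM) with biotin-H3(5-23)K14Ac peptide (50 nM) in PBS pH 7.4, 0.01% Tween-20, preformed 30 min, then compound 30 min at room temperature; top concentration 110uM. AlphaScreen streptavidin donor/nickel chelate acceptor beads (10 ug/mL final), 20 min dark, signal read.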
An asterisk follows results filed as active; u = inconclusive; x = no result shown; ! = a repeat was not active; [ ] = remark or other dose. Calls follow the shape of the dose curve; as a rule, active = well fitted curve in the direction sought with a large enough effect; inconclusive = small, poorly fitted or top-dose-only effect, or another doubt; inactive = no such curve, though single readings can be large; an effect the other way counts as inactive or inconclusive. Potency is read from the fitted curve at half-maximal effect.

SMILES	HP1b binding inh	JMJD2A Tudor	G9a block	L3MBTL1 block	Sfp inh	BAZ2B inh
COc1cccc(CN2CCC(C(=O)Nc3ccc(-c4cccc(C)c4)cc3)CC2)c1O	-4%	u	20µM*	-3%	u	u
CCOc1ccccc1NC(=O)CN1C=NS(=O)(=O)c2ccccc21	27%	-28%	4%[59 µM]	x	x	1%
C[C@@H]1O[C@@H](O[C@H]2[C@H](Oc3cc(O)c4c(c3)O[C@H](c3ccc(O)cc3)CC4=O)O[C@H](CO)[C@@H](O)[C@@H]2O)[C@H](O)[C@H](O)[C@H]1O	56%	-10%	45µM*	15%	-4%	-16%
Cc1cnc(C(=O)N2CCc3c([nH]c4ccccc34)C2c2ccc(F)cc2)cn1 (centres undefined)	-7%	u	x	-13%	-1%	28µM*
CCn1c(CC(=O)Nc2cccc(Cl)c2Cl)nnc1SCCOc1ccc(OC)cc1	26%	u	25µM*	x	4%	-7%
CNc1nc(-c2cccnc2)nc2ccccc12	x	x	0%[0.501 µM]	x	u	x
CC(=O)N(C)c1ccc(N=Nc2c(C)[nH]n(-c3ccccc3)c2=O)cc1	u	u	35µM*	-4%	-20%	u
CSc1cccc(NS(=O)(=O)c2cn(C)c(C)n2)c1	24%[57 µM]	-3%	-1%[59 µM]	x	x	-3%
COc1ccc(NC(=O)c2cc(=O)[nH]c3ccccc23)cc1	27%	8%	13%	x	-9%	-6%
Cc1ccc(CN2CCSc3ccc(C(=O)N4CCN(c5cc(C)ccc5C)CC4)cc32)cc1	17%	-26%	u	x	x	-31%
COCCN=c1scc(-c2ccc3c(c2)NC(=O)CO3)n1/N=C(\C)c1ccc(O)cc1	u	22µM*	x	u	89µM*	28µM*
N=C(N)S/C=C\C(=O)O	x	x	25µM*	x	7.9µM*	x
Cc1ccc(C)c(NC(=O)C2CCN(c3cc(C)nc4c(-c5ccc(Cl)cc5)c(C)nn34)CC2)c1	47%	4%	-5%[59 µM]	x	x	-1%
CC(C)c1ccccc1NC(=O)CNCCc1ccc(C(F)(F)F)cc1	u	14µM*	-9%[12.7 µM]	x	79µM*	45µM*
CCC1=Nc2ccccc2NC2=C1C(=O)CCC2	2%	-38%	u	x	35µM*	50µM*
O=C1/C(=C\c2cccs2)CCC/C1=C/c1cccs1	x	x	u	x	-9%	x
COc1cc(C2C(=O)N(C3CCCCC3)CC(=O)N2Cc2ccc(C)cc2)ccc1OC(C)C (centres undefined)	-1%	-26%	0%[59 µM]	x	x	-6%
OC(C#CCN1CCCCCC1)(c1ccccc1)c1cccnc1 (centres undefined)	10%	-10%	18µM*	-6%	-16%	-31%
Cc1cc(NC(=O)c2ccc([N+](=O)[O-])o2)ccc1NC(=O)c1ccco1	17%	-23%	79µM*	x	3%	u
Oc1ccc2c(c1)c1ccccc1c1ncccc21	6%	-10%	x	x	x	x
Cc1ccc(OCCSc2ncccn2)c(C)c1	89%	64%	298%	51%	-12%	83%
CN(C)c1ccc(S(=O)(=O)NCC(=O)NCc2ccccc2)cc1[N+](=O)[O-]	-5%	u	45µM*	x	-11%	u
CSc1ccc(S(=O)(=O)NCC(=O)OC(C)C(=O)NCc2ccccc2)cc1[N+](=O)[O-] (centres undefined)	-2%	-27%	-6%	6%	x	-5%
Cn1c(=O)c2c(-c3ccccc3)n(CCCO)cc2n(C)c1=O	46%	-22%	-41%[59 µM]	x	x	11%
CSc1ccc(/C=N/NC(=O)CN2CCN(Cc3ccc(Cl)cc3)CC2)cc1	u	-21%[57.1 µM]	-7%[59 µM]	12%	0%	19%
SMILES	HP1b binding inh	JMJD2A Tudor	G9a block	L3MBTL1 block	Sfp inh	BAZ2B inh
COc1cc(C(=O)NCC(c2cccnc2)N2CCc3ccccc32)cc(OC)c1OC (centres undefined)	19%	-8%	-5%[59 µM]	x	x	5%
O=C(Cn1nc2c(cc1=O)CCCC2)NCc1ccc(Cl)cc1	11%[57 µM]	-7%	3%[59 µM]	x	x	3%
CCN(CC)C(=O)[C@H]1C[C@H](CC(=O)NCc2ccc(OC)c(OC)c2)C(=O)N2CCc3c([nH]c4cc(-c5ccco5)ccc34)[C@]12C	-19%	u	x	-27%	x	x
O=C1[C@@H]2C(c3cccnc3)=NO[C@@H]2C(=O)N1c1ccc2ccccc2c1	u	79µM*	x	2%	50µM*	-9%
CN(CCOc1ccccc1)C(=O)c1ccc(N2CCCC2)c([N+](=O)[O-])c1	u	u	50µM*	x	-20%	u
Cc1cccc(OCc2n[nH]c(=S)o2)c1	13%	u	10µM*	3%	11%	-39%
C=CCn1c(SCc2ccc(C#N)cc2)nnc1-c1cccc(OC)c1	13%	2%	1%	1%	11%	-2%
O=C(CSc1ccsc1[N+](=O)[O-])NCc1ccccc1	5%	-33%	50µM*	-27%	2%	u
CCOc1ccc(-c2cc3c(=O)n(CC(=O)NCc4ccc(C)cc4)ccn3n2)cc1	-11%	-27%	4%[59 µM]	x	x	-1%
Cn1c(C(=O)Nc2ccccc2)cc2sccc21	5%	-29%	1.6µM*	-1%	-5%	u
CCOc1cc(N2CCOCC2)c(OCC)cc1NC(=O)[C@H](C)N1C(=O)C2CC=CCC2C1=O (some centres undefined)	18%	-18%	-3%	1%	18%	-18%
Cc1cc2c(s1)c1cnn(Cc3cc(C(F)(F)F)ccc3F)c(=O)c1n2C	x	-29%	x	x	x	x
CCS(=O)(=O)C1=NN2C(=N)/C(=C\c3ccc(OC(=O)c4ccco4)c(OC)c3)C(=O)N=C2S1	14%	u	32µM*	x	-10%	-39%
N#CCCn1c(=O)c(-c2ccccc2)nc2cnc(OCc3ccccc3)nc21	x	x	2%[12.7 µM]	x	-7%	x
Cc1ccccc1OCc1nc2ccc(S(=O)(=O)N3CCOCC3)cc2[nH]1	-43%	u	3.5µM*	x	40µM*	u
O=C(O)c1ccccc1NC(=S)NC(=O)c1sc2ccccc2c1Cl	-7%	u	10µM*	x	45µM*	-2%
CCCCC1=CC2=C(c3ccco3)C(=O)C(C)(OC(=O)c3ccc(OC)cc3)C(=O)C2=CN1CCc1ccccn1 (centres undefined)	21%	u	-41%[59 µM]	x	56µM*!	u
O=C(COc1ccccc1)NC1CCSc2ccccc21 (centres undefined)	29%	-5%	6.3µM*	-8%	x	-5%
CC(CNC(=O)c1ccc(Cn2c(SCc3ccccc3)nc3cccnc32)cc1)c1ccccc1 (centres undefined)	-13%	-20%	-39%[59 µM]	x	x	-11%
CNC(=O)Nc1ccc(Cn2cc(C(F)(F)F)ccc2=O)cc1	50%	8%	6%	-4%	-9%	-21%
O=C(/C=C/c1cccnc1)c1ccc(F)c(F)c1	24%	-4%	40µM*	x	63µM*	-16%
COc1ccc(N2CCN(CCS(=O)(=O)c3cc(Cl)ccc3Cl)CC2)cc1	-22%	u	-12%[2.33 µM]	-12%	x	45µM*
